Assay [1] can be described thus: ATG_E_Box_CIS: Attagene CIS-FACTORIAL HepG2 Assay for human Enhancer Box (E-box) (AID 2282936). Particulars: HepG2 E-box cis-reporter transcription, actives raise or lower the signal. The method, boiled down:
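Multiplexed CIS reporter system in transiently transfected HepG2 cells measures native transcription factor activity. Reporter RNA after 24 h exposure is profiled by RT-PCR-capillary electrophoresis.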

Assay [2] is described as follows: ATG_M_61_CIS: Attagene CIS-FACTORIAL HepG2 Assay for M61 Transcription Factor (Internal Marker) (AID 2282937). The conditions noted are these: HepG2 Attagene CIS-FACTORIAL M61 internal marker reporter; actives raise or lower the signal. The method, boiled down:
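Readout: fluorescent reporter mRNA fragments resolved by capillary electrophoresis after RT-PCR. Transiently transfected human HepG2 cells carried MRTU constructs reporting endogenous TF activity; 24 h chemical exposure; gain or loss of signal fitted relative to DMSO.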

Assay [3] can be described thus: ATG_EGR_CIS: Attagene CIS-FACTORIAL HepG2 Assay for human Early Growth Response 1 (EGR1) (AID 2282938). Particulars: HepG2 Attagene CIS-FACTORIAL EGR reporter mRNA; actives raise or lower the signal. The method, boiled down:
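Read-out: fluorescent reporter-mRNA fragments resolved by capillary electrophoresis after RT-PCR, 24 h post-dose in transiently transfected HepG2. Endogenous transcription-factor activity reported via cis-element-regulated reporter units; gain or loss fitted relative to DMSO.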

Assay [4] can be described thus: ATG_Ets_CIS: Attagene CIS-FACTORIAL HepG2 Assay for human Erythroblast Transformation Specific (ETS) (AID 2282941). The conditions noted are these: HepG2 ETS cis-reporter transcription, actives raise or lower the signal. The method, boiled down:
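HepG2 cells transfected with multiple cis-regulated reporter units measuring endogenous ETS-driven transcription, 24 h after dosing. Reporter mRNA quantified by RT-PCR with capillary electrophoresis; bidirectional fit relative to DMSO.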

Assay [5] addresses Hepatocyte nuclear factor 3-beta (Homo sapiens) (UniProt Q9Y261). Description: ATG_FoxA2_CIS: Attagene CIS-FACTORIAL HepG2 Assay for human Forkhead box A2 (FOXA2) (AID 2282942). The conditions noted are these: HepG2 cis-reporter transcription factor activity, 24 h; actives raise or lower the signal. The method in brief: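 Readout: fluorescent reporter transcripts resolved by capillary electrophoresis after RT-PCR. Transiently transfected HepG2, 24 h compound exposure, endogenous TF activity at cis promoter elements. Gain or loss of signal fitted relative to DMSO.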

A short description of assay [6]: ATG_FoxO_CIS: Attagene CIS-FACTORIAL HepG2 Assay for human Forkhead box O (FoxO) (AID 2282943). Particulars: HepG2 Attagene cis-reporter, FoxO element, mRNA; actives raise or lower the signal. The method in brief: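 HepG2 cells transiently transfected with cis-promoter-driven multiple reporter transcription units; 24 h after chemical dosing, reporter mRNA quantified by RT-PCR, fluorescent primer extension, HpaI digestion and capillary electrophoresis. Bidirectional fitting versus DMSO baseline.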

Assay [7] is described as follows: ATG_GATA_CIS: Attagene CIS-FACTORIAL HepG2 Assay for human GATA Binding Protein (AID 2282944). Particulars: HepG2 GATA cis-element reporter, Attagene multiplex mRNA; actives raise or lower the signal. The method, boiled down: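 Transfected cis-reporter HepG2 cells were treated with chemicals for 24 hours. Total RNA was then converted to cDNA, amplified with reporter-specific primers and analysed by fluorescent capillary electrophoresis, using DMSO-treated wells as baseline.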

Assay [8] can be described thus: ATG_GLI_CIS: Attagene CIS-FACTORIAL HepG2 Assay for human Zinc Finger Protein GLI1 (AID 2282945). The conditions noted are these: HepG2, Attagene cis-factorial reporter mRNA, GLI element; actives raise or lower the signal. The method in brief: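 HepG2 cells transiently transfected with cis-promoter multiplexed reporter units report endogenous transcription factor activity. After 24 h chemical exposure, reporter mRNA was quantified by RT-PCR, 6-FAM labelling, HpaI digestion and capillary electrophoresis, with bidirectional fitting against DMSO.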

Assay [9] concerns the target Bile acid receptor (Homo sapiens) (UniProt Q96RI1). Description: ATG_IR1_CIS: Attagene CIS-FACTORIAL HepG2 Assay for human Nuclear Receptor Subfamily 1 Group H Member 4 (NR1H4), IR1 submotif (AID 2282946). Particulars: IR1 reporter transcription, actives raise or lower the signal. The method, boiled down:
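Transient MRTU transfection, HepG2; 24 h dosing; RNA → RT-PCR → 6-FAM primer extension → HpaI digest → capillary electrophoresis fluorescence. Gain/loss of signal fitted relative to DMSO.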

Assay [10] is described as follows: ATG_M_32_CIS: Attagene CIS-FACTORIAL HepG2 Assay for M32 Transcription Factor (Internal Marker) (AID 2282949).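 Note: background control marker of the multiplexed CIS panel rather than a real target.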 The conditions noted are these: HepG2 Attagene cis-factorial M32 reporter, mRNA; actives raise or lower the signal. The method, boiled down:
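HepG2 cells transiently transfected with multiplexed cis-regulated reporter units, dosed 24 h. Reporter mRNA quantified by RT-PCR, 6-FAM labelling, HpaI digestion and capillary electrophoresis; bidirectional fit vs DMSO.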

A short description of assay [11]: ATG_M_06_CIS: Attagene CIS-FACTORIAL HepG2 Assay for M06 Transcription Factor (Internal Marker) (AID 2282950). The conditions noted are these: HepG2 Attagene CIS-FACTORIAL M06 internal marker reporter; actives raise or lower the signal. The method in brief:
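Cells (HepG2, transiently carrying cis-driven reporter units) receive chemical for 24 h before RNA isolation. Reporter cDNA is PCR-amplified, FAM-labelled by primer extension, HpaI-digested and sized on a capillary analyser.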

Assay [12] addresses Hypoxia-inducible factor 1-alpha (Homo sapiens) (UniProt Q16665). Description: ATG_HIF1a_CIS: Attagene CIS-FACTORIAL HepG2 Assay for human Hypoxia Inducible Factor 1 (HIF1A) (AID 2282951). The conditions noted are these: HepG2 Attagene cis-factorial HIF1a reporter transcription; actives raise or lower the signal. The method in brief:
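RT-PCR/capillary electrophoresis fluorescence readout of reporter transcripts from endogenous-TF-driven cis elements in transfected HepG2 cells, 24 h exposure; activity fitted in both directions against DMSO controls.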

Assay [13] deals with Hepatocyte nuclear factor 6 (Homo sapiens) (UniProt Q9UBC0). Description: ATG_HNF6_CIS: Attagene CIS-FACTORIAL HepG2 Assay for human Hepatocyte Nuclear Factor 6 (HNF6) (AID 2282952). The conditions noted are these: HepG2 Attagene cis-factorial HNF6 reporter transcription; actives raise or lower the signal. The method in brief:
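HepG2, transient MRTU transfection (cis promoters); 24 h chemical exposure; total RNA → oligo(dT) RT → PCR → 6-FAM labelling → HpaI cut → CE; bidirectional fit vs DMSO.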

The target of assay [14] is Heat shock factor protein 1 (Homo sapiens) (UniProt Q00613). Description: ATG_HSE_CIS: Attagene CIS-FACTORIAL HepG2 Assay for human Heat Shock Transcription Factor 1 (HSE) (AID 2282953). The conditions noted are these: HepG2 HSE cis-reporter, Attagene RNA transcription; actives raise or lower the signal. The method, boiled down: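 Liver-derived HepG2 cells carry transiently introduced multiple reporter units governed by cis promoters. Reporter RNA measured 24 h post-dose through reverse transcription, PCR amplification, fluorescent labelling and capillary electrophoresis, normalised to DMSO.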

Assay [15] is described as follows: ATG_MRE_CIS: Attagene CIS-FACTORIAL HepG2 Assay for human Metal Responsive Element (MRE) (AID 2282954). The conditions noted are these: HepG2 MRE cis-reporter transcription, Attagene multiplex; actives raise or lower the signal. The method, boiled down: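 Step one: transfect HepG2 with cis-regulated reporter units. Step two: dose 24 h. Step three: isolate RNA, RT-PCR, 6-FAM label, HpaI digest, capillary electrophoresis. Fit bidirectionally to DMSO.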

Assay [16] can be described thus: ATG_ISRE_CIS: Attagene CIS-FACTORIAL HepG2 Assay for human Interferon Regulatory Factor 1 (IRF1) binding to an Interferon-Stimulated Response Element (ISRE) (AID 2282948). The conditions noted are these: HepG2 ISRE cis-reporter (Attagene), mRNA transcription readout; actives raise or lower the signal. The method, boiled down:
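Transiently transfected HepG2 cells carrying cis-element reporter units, dosed 24 hours. Reporter mRNA quantified by RT-PCR, fluorescent primer extension, HpaI digestion and capillary electrophoresis. Bidirectional fitting relative to DMSO.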

A short description of assay [17]: ATG_PBREM_CIS: Attagene CIS-FACTORIAL HepG2 Assay for human Phenobarbital-responsive Enhancer Module (PBREM) (AID 2282955). Particulars: HepG2 PBREM cis-reporter, Attagene multiplexed transcription; actives raise or lower the signal. The method, boiled down:
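Reporter mRNA read by RT-PCR, 6-FAM primer extension, HpaI digestion and capillary electrophoresis. Transfected HepG2 cells, 24 h compound exposure. Gain or loss of signal fitted bidirectionally relative to DMSO baseline.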

Assay [18] can be described thus: ATG_GRE_CIS: Attagene CIS-FACTORIAL HepG2 Assay for human Glucocorticoid Response Elements (GRE) (AID 2282947). Particulars: HepG2 GRE cis-reporter, Attagene multiplex mRNA; actives raise or lower the signal. The method, boiled down:
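Following 24 h chemical exposure of transiently transfected HepG2 cells, total RNA was reverse-transcribed and reporter cDNA amplified, fluorescently labelled and sized by capillary electrophoresis. Signal gain or loss was fitted relative to DMSO vehicle.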

Active and inactive are the calls of the source. Rule for the calls: active = hit-call score of the fitted dose curve at least 0.9, where 1 is the maximum; inactive = score below 0.9.

Chain of Bile acid receptor (Homo sapiens) (Q96RI1 whole entry, looked up): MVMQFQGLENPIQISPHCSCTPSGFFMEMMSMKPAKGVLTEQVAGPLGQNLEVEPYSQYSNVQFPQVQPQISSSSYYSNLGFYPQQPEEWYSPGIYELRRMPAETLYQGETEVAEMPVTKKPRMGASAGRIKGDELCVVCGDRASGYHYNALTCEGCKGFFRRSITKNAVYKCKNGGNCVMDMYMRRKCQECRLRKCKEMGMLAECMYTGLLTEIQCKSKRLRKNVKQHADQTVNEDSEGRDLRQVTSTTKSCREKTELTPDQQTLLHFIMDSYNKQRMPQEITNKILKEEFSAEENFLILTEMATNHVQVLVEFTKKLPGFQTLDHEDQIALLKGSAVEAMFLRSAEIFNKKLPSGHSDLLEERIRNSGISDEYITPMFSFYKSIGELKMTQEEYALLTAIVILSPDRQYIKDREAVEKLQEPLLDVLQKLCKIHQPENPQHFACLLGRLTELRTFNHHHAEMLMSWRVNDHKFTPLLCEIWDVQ
Chain of Hepatocyte nuclear factor 6 (Homo sapiens) (Q9UBC0 whole entry, looked up): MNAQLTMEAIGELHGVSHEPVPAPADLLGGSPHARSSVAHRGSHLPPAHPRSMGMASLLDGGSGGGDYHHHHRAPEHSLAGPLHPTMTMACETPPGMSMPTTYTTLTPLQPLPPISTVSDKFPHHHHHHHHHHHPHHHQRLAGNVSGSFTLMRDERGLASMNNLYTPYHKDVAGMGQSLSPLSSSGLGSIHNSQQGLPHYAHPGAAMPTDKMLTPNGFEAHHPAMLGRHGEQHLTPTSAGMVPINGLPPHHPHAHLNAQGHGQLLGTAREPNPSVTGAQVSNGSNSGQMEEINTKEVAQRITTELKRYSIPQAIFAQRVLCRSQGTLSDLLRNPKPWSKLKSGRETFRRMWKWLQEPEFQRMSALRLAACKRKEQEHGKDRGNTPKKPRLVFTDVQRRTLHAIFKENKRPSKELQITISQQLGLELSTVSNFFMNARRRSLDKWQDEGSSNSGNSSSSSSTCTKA
Chain of Hepatocyte nuclear factor 3-beta (Homo sapiens) (Q9Y261 whole entry, looked up): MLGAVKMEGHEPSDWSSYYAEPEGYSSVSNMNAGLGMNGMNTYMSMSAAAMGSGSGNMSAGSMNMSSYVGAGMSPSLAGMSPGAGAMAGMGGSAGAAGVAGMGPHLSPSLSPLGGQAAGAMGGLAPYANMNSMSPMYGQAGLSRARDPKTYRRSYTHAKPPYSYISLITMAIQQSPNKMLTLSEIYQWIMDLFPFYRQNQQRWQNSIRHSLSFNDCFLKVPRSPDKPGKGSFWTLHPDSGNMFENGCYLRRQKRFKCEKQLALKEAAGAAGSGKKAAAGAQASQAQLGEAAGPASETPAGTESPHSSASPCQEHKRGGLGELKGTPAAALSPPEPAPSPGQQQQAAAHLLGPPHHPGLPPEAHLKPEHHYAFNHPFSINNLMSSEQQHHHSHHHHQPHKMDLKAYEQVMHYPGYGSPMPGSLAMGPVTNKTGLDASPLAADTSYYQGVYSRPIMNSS
Chain of Hypoxia-inducible factor 1-alpha (Homo sapiens) (Q16665 whole entry, looked up): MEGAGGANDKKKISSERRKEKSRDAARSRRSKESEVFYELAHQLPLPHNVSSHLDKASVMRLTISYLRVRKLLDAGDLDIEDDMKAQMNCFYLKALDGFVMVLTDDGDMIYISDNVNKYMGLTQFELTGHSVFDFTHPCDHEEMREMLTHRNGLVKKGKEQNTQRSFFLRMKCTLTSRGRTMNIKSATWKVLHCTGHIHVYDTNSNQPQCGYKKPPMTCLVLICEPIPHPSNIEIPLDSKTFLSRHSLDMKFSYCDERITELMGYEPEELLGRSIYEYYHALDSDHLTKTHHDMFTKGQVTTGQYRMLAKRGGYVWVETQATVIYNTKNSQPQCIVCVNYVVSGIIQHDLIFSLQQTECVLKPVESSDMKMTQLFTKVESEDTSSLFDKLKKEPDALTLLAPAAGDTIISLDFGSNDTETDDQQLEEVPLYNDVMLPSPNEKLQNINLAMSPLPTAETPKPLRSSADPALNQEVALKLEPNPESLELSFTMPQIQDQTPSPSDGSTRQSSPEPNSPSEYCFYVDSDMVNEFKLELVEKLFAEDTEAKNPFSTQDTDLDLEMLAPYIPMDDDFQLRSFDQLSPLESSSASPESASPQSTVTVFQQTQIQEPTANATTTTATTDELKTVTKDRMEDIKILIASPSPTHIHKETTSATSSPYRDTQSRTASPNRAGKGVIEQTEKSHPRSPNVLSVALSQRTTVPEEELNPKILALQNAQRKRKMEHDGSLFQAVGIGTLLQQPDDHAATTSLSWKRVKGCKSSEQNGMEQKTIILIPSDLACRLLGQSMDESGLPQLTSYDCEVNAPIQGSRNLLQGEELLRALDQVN
Chain of Heat shock factor protein 1 (Homo sapiens) (Q00613 whole entry, looked up): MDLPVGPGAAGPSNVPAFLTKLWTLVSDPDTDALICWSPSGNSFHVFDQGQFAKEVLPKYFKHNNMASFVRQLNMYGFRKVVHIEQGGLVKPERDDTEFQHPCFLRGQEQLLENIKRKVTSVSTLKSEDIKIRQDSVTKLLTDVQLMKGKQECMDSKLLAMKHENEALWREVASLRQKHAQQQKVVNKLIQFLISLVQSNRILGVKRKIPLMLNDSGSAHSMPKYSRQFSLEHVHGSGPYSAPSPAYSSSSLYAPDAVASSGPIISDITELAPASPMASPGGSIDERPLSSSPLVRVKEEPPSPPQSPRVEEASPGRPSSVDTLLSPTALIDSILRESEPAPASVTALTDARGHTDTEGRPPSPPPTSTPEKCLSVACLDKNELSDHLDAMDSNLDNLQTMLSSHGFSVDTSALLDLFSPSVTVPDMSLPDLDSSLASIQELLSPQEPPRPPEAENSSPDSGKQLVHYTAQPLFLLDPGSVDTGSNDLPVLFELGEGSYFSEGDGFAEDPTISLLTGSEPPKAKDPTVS

As for `CCCCCCCCCCCCCCCO`, the outcome in [1], in [2], in assay [3], in assay [4], in assay [5] and in [7] was inactive. Moreover, the molecule was classed as inactive in assay [8], in [10], in assay [11], in [12], in assay [13] and in assay [14]. Also, the molecule was classed as inactive in assay [15]. For the same molecule, the AC50 (commonly the concentration at which the activity in the assay is half-maximal) was 175 µM (active) in [6] and 41.3 µM (active) in assay [9].

In the case of `O=C(O)CCN(C1(C(=O)NO)CCCC1)S(=O)(=O)c1ccc(Oc2ccc(F)cc2)cc1`, the result in assay [1], in [2], in assay [3], in [4], in assay [5] and in assay [6] was inactive. The molecule was called inactive in assay [7], in [8], in assay [16], in [10], in assay [12] and in assay [13]. The molecule was called inactive in [14], in assay [15] and in assay [17].

`CCc1cc(SCc2sc(-c3ccc(C(F)(F)F)cc3)nc2CN2CCN(c3ccc(OC)cc3)CC2)ccc1OCC(=O)O`: the AC50 in assay [1] is 11 µM (active); in assay [3], 15.8 µM (active); in [9], 3.93 µM (active); in assay [12], 15.3 µM (active); in assay [14], 18.1 µM (active); in [15], 8.53 µM (active). For the same molecule, the AC50 in assay [17] was 17 µM (active). Further, the outcome in assay [2], in assay [4], in assay [5], in [6], in assay [7] and in [8] was inactive. Also, the result in assay [18], in [10] and in assay [13] was inactive.

Take `Cc1[nH]cnc1C[C@H]1CCc2c(C)c3ccccc3n2C1=O`: the outcome in assay [1], in [2], in [4], in assay [5], in assay [6] and in assay [7] was inactive. Also, the result in assay [8], in assay [9], in [18], in [10], in [11] and in [13] was inactive. For the same molecule, the AC50 was 29.7 µM (active) in assay [3]; 21.9 µM (active) in assay [16]; 20.7 µM (active) in assay [12]; 46.5 µM (active) in assay [14]; 33.9 µM (active) in assay [15]; 15.8 µM (active) in assay [17].

Turning to `CC1(C)C(=O)N(Br)C(=O)N1Br`, the outcome in [1], in assay [2], in assay [3], in assay [4], in [5] and in assay [6] was inactive. In addition, the call in [7], in assay [8], in [9], in assay [18], in assay [10] and in assay [12] was inactive. Besides, the molecule was classed as inactive in assay [13], in assay [14], in [15] and in [17].

On to `Cn1c(=O)c2c(ncn2C)n(C)c1=O`, for which the outcome in assay [1], in assay [2], in assay [3], in assay [4], in assay [5] and in assay [6] was inactive. The call in assay [7], in assay [8], in [18], in assay [16], in [10] and in assay [11] was inactive. Besides, the molecule was classed as inactive in [12], in [13], in [14], in assay [15] and in [17].

Consider `Cc1ccc(C)c(O)c1`, for which the result in assay [1], in [2], in [3], in assay [4], in assay [5] and in assay [6] was inactive. The result in assay [7], in assay [8], in [9], in assay [18], in [10] and in assay [11] was inactive. Also, the molecule was called inactive in assay [12], in assay [13], in assay [14], in [15] and in assay [17].

Values taken from PubChem BioAssay (EPA / NIEHS).
